# Assay results reported in the supplement of paper PMC10849652.
# Targets with a hit are over-represented here; the source holds about 7,900 in all. About 0.6% of all pairs of compound and target were hits. A number with no mark means an inactive call.
# Columns and labels:
# Assay in all cases: log2 fold change, soluble protein after heating vs DMSO (PISA); higher = thermal stabilisation; K562 cells, 10 uM, 30 min; active = over 0.2 and 3.5 SD of the protein, either way, in both replicates (recomputed)
# [1] = compound: CC1=C(C=C(C=C1)NC(=O)C2=CC(=CC=C2)C(C)(C)C#N)NC3=CC4=C(C=C3)N=CN(C4=O)C
# Summary of the method: (§1)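 K562 cells at 2×10^6 cells/mL were treated with 10 μM compound for 30 min. Aliquots were heated for 3 min across 48°C-58°C, pooled, and extracted in PBS with 0.5% NP-40 at 4°C; soluble protein was the supernatant after 21,000xg for 90 min. Soluble protein was quantified by TMTpro 16plex LC-MS/MS with channel sums equalised, and reported as log2 fold change in thermal stability against DMSO controls, with values from duplicates.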
# [2] = compound: CC1=C(C=C(C=C1)NC(=O)C2=CC(=CC=C2)N(C)C)NC(=O)C3=CC=C(C=C3)O
# Summary of the method: as §1
# [3] = compound: CC1=CC=C(C=C1)SC2=C3C=C(SC3=CN=C2)C(=O)N
# Summary of the method: as §1
# [4] = compound: CC1=NC(=CC=C1)C2=C(N=C(N2)C(C)(C)C)C3=CC4=NC=CN=C4C=C3
# Summary of the method: as §1
# Nexturastat A = compound: CCCCN(Cc1ccc(C(=O)NO)cc1)C(=O)Nc1ccccc1 [Nexturastat A]
# Summary of the method: as §1
# vemurafenib = compound: CCCS(=O)(=O)Nc1ccc(F)c(C(=O)c2c[nH]c3ncc(-c4ccc(Cl)cc4)cc23)c1F [vemurafenib]
# Summary of the method: as §1
# [5] = compound: CCCS(=O)(=O)Nc1ccc(F)c(C(=O)c2c[nH]c3ncc(Cl)cc23)c1F
# Summary of the method: as §1
# [6] = compound: CCCc1cc(C)[nH]c(=O)c1CNC(=O)c1cc(-c2ccnc(N3CCN(C)CC3)c2)cc2c1cnn2C(C)C
# Summary of the method: as §1
# givinostat = compound: CCN(CC)Cc1ccc2cc(COC(=O)Nc3ccc(C(=O)NO)cc3)ccc2c1 [givinostat]
# Summary of the method: as §1
# barasertib = compound: CCN(CCCOc1ccc2c(Nc3cc(CC(=O)Nc4cccc(F)c4)[nH]n3)ncnc2c1)CCOP(=O)(O)O [barasertib]
# Summary of the method: as §1
# UniProt Q7Z4H3, sequence (Q7Z4H3 whole entry, looked up): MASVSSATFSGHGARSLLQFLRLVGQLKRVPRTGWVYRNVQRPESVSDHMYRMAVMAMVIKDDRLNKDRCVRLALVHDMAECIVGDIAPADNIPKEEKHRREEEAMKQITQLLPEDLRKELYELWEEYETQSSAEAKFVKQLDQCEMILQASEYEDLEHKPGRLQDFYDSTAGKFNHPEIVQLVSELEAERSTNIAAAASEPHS
# UniProt P00390, sequence (P00390 whole entry, looked up): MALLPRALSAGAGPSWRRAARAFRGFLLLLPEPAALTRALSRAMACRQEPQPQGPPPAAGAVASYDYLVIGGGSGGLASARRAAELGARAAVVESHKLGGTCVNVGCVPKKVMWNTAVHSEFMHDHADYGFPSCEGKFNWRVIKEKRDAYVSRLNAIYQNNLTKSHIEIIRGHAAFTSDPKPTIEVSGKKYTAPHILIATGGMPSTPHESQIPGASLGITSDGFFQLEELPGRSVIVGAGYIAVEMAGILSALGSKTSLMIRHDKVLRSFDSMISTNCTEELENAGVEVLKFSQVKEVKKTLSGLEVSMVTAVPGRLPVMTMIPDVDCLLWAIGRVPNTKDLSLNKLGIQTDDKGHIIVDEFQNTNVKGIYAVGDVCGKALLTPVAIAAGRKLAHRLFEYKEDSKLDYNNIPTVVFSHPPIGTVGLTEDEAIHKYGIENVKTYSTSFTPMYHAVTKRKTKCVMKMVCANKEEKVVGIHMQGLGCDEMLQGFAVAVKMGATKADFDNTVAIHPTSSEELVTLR
# UniProt P23434, sequence (P23434 whole entry, looked up): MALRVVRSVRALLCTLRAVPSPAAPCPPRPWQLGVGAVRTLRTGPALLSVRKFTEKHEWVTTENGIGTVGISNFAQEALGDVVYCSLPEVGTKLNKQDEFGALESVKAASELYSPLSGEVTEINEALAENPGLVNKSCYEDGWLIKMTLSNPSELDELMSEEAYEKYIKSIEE
# UniProt Q5SSJ5, sequence (Q5SSJ5 whole entry, looked up): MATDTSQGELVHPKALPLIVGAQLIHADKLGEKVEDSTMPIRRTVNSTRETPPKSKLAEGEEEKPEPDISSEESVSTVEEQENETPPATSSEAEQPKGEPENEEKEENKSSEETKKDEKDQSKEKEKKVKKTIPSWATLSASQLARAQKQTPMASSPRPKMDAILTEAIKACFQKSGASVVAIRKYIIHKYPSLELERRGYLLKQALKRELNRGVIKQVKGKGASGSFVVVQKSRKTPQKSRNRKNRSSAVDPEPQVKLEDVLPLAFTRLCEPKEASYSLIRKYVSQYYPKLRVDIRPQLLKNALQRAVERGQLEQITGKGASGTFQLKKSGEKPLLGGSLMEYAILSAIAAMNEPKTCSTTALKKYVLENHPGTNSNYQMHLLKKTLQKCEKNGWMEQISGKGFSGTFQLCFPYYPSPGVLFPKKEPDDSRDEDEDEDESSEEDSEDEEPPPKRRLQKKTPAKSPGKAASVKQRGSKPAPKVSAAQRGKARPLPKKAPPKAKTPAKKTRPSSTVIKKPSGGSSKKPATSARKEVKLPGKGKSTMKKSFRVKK
# UniProt Q03014, sequence (Q03014 whole entry, looked up): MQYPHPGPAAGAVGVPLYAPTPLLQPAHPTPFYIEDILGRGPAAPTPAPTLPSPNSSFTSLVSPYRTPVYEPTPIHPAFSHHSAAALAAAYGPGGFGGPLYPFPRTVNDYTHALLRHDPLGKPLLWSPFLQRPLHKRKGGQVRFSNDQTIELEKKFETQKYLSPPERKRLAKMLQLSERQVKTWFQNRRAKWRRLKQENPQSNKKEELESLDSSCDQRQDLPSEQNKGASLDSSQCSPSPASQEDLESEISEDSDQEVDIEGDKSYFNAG
# UniProt Q9NZC3, sequence (Q9NZC3 whole entry, looked up): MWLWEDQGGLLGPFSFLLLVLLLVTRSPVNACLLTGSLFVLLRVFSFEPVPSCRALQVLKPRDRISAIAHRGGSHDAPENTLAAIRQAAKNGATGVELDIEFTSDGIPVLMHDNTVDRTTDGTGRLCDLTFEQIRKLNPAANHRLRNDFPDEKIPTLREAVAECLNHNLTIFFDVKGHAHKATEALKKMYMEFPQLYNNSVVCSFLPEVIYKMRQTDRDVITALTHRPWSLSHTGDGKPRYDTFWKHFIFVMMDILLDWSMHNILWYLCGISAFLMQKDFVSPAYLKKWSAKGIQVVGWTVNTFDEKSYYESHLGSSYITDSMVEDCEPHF
# UniProt P0CL80, sequence (P0CL80 whole entry, looked up): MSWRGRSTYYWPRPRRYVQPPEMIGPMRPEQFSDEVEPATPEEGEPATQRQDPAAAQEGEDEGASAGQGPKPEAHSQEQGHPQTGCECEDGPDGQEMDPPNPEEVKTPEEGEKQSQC
# UniProt Q9Y3I1, sequence (Q9Y3I1 whole entry, looked up): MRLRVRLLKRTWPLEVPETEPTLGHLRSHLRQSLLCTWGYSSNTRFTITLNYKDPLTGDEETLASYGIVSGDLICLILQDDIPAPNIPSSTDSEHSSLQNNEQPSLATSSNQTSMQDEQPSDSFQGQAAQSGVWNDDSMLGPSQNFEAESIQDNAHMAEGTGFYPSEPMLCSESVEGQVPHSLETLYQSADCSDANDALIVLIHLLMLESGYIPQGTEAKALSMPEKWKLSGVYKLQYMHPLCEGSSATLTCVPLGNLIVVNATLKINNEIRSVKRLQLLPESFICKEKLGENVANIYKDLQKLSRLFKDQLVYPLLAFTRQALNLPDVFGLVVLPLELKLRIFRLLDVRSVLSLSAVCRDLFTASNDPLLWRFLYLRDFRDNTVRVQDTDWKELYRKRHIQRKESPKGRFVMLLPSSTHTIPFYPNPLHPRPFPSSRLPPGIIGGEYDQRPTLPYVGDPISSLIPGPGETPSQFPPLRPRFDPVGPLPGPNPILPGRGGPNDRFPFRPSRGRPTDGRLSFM
# UniProt Q92522, sequence (Q92522 whole entry, looked up): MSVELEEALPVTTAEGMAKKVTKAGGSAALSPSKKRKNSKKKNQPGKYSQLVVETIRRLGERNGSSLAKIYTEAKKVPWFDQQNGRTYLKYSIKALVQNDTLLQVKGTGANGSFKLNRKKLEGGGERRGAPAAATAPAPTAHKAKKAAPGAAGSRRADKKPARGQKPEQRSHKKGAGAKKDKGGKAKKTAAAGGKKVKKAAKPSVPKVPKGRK
# UniProt P0C0S5, sequence (P0C0S5 whole entry, looked up): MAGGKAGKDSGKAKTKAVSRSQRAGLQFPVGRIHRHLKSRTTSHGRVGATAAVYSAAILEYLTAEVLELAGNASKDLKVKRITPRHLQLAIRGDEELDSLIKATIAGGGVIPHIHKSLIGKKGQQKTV
# UniProt P51570, sequence (P51570 whole entry, looked up): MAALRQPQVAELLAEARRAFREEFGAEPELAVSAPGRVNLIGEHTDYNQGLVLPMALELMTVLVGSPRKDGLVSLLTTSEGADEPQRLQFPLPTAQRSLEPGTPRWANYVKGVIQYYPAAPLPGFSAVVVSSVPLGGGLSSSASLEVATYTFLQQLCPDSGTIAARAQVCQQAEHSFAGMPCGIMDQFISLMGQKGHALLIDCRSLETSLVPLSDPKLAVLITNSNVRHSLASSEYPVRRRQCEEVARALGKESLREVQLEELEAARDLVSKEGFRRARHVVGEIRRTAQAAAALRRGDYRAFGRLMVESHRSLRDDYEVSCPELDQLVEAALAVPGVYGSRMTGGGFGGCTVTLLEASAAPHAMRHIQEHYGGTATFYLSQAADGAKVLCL
# UniProt O94925, sequence (O94925 whole entry, looked up): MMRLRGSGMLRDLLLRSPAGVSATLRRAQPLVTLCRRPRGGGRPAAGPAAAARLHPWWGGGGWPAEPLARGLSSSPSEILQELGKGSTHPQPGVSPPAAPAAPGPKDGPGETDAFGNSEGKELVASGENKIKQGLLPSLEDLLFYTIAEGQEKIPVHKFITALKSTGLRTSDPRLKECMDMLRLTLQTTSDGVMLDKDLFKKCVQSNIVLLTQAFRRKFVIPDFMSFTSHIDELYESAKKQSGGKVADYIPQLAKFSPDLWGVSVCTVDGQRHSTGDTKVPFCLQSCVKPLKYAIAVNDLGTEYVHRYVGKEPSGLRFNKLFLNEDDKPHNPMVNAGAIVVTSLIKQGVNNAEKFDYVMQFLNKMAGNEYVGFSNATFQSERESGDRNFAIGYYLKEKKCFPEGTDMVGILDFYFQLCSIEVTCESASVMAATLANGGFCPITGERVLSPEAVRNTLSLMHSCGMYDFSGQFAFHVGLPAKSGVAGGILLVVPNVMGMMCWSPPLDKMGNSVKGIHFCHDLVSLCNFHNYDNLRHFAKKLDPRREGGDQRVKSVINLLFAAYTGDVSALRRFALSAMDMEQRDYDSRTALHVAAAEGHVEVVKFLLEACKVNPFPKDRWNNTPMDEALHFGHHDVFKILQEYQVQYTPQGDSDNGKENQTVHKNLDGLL
# UniProt P06280, sequence (P06280 whole entry, looked up): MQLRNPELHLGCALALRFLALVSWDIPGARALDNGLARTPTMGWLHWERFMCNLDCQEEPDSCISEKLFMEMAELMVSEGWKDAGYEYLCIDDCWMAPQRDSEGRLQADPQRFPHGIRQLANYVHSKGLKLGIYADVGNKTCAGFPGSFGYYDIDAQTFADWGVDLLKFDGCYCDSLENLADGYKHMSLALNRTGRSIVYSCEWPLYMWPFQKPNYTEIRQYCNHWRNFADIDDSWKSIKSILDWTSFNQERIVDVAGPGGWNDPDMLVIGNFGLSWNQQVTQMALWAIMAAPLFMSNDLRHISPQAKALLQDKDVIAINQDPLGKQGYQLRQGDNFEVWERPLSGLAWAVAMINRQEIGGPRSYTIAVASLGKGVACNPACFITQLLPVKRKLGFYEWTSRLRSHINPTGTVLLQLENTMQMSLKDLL
# UniProt Q00688, sequence (Q00688 whole entry, looked up): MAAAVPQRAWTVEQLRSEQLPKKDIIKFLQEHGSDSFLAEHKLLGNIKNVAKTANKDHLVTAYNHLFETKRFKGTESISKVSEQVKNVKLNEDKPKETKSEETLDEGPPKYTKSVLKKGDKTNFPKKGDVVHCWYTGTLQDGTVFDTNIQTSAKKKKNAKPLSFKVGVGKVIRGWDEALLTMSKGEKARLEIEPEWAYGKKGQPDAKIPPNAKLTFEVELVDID
Target,log2 fold change [1],log2 fold change [2],log2 fold change [3],log2 fold change [4],log2 fold change (Nexturastat A),log2 fold change (vemurafenib),log2 fold change [5],log2 fold change [6],log2 fold change (givinostat),log2 fold change (barasertib)
HNRNPUL2 (UniProt Q1KMD3),0.009,0.008,-0.074,-0.032,0.109,-0.047,-0.027,-0.002,0.047,-0.027
GLA (UniProt P06280),-0.016,0.027,-0.001,0.011,0.005,-0.009,-0.038,-0.039,0.04,0.005
HPCAL1 (UniProt P37235),-0.022,0.012,0.048,0.032,-0.092,-0.017,0.005,-0.076,-0.041,0.019
H2AZ1 (UniProt P0C0S5),-0.051,0,-0.174,-0.01,0.75 (active),-0.209,0.233,0.074,0.454,-0.083
HBA1 (UniProt P69905),0.021,-0.068,0.071,0.018,0.015,0.137,0.037,-0.038,-0.061,0.072
ICAM1 (UniProt P05362),-0.055,0.016,0.033,-0.016,0.02,0.018,-0.034,0.001,-0.014,-0.021
HOMER1 (UniProt Q86YM7),-0.049,-0.059,-0.009,0.125,-0.138,-0.021,0.071,0.085,0.007,0.036
HADHA (UniProt P40939),0.307,-0.203,0,-0.022,-0.1,-0.017,-0.006,0.1,0.044,-0.013
H1FX (UniProt Q92522),0.081,-0.059,-0.106,-0.222,0.278,-0.083,-0.077,0.176,-0.034,-0.129
HIST2H3A (UniProt Q71DI3),-0.1,-0.004,-0.119,-0.056,0.921 (active),-0.203,0.592,0.037,0.321,-0.148
GLUD1 (UniProt P00367),0.179,-0.007,-0.054,-0.011,-0.063,-0.012,-0.02,0.136,-0.062,-0.007
FDXR isoform 7 (UniProt P22570),-0.011,-0.078,-0.039,0.072,-0.07,0.02,0.024,0.059,-0.021,0.035
HDDC2 (UniProt Q7Z4H3),0.009,-0.03,0.014,0.029,-0.139,0.004,0.034,-0.018,-0.067,-0.022
GDE1 (UniProt Q9NZC3),0.022,-0.004,0.012,-0.059,0.02,-0.033,-0.009,0.064,-0.052,-0.049
GALK1 isoform 2 (UniProt P51570),0.244,0.004,0.144,0.02,-0.082,0.144,0.183,0.033,0.018,-0.007
GMEB1 (UniProt Q9Y692),0.088,0.041,0.04,0.014,-0.041,-0.048,0.154,0.047,0.058,0.008
IFITM3 (UniProt Q01628),-0.058,0.074,0.148,-0.059,-0.425 (active),0.177,0.2,0.218,-0.036,0.051
HMG20A (UniProt Q9NP66),-0.051,-0.009,-0.153,-0.016,0.033,0.027,0.016,0.149,0.03,0.024
GCSH (UniProt P23434),-0.024,0.047,0.279,0.006,-0.06,0.079,-0.021,-0.139,0,-0.095
HDHD2 (UniProt Q9H0R4),0.059,0.028,0.023,0.014,-0.316 (active),0.02,0.007,-0.028,0.007,0.011
GLS (UniProt O94925),-0.013,-0.072,-0.024,0.034,-0.065,0.096,0.132,0.062,0.041,0.054
FKBP3 (UniProt Q00688),0.024,0,0.009,0.122,-0.002,-0.015,-0.041,-0.013,-0.023,-0.02
FUCA2 (UniProt Q9BTY2),0.015,0,0.016,-0.02,-0.025,0.005,-0.053,-0.025,-0.028,-0.01
HHEX (UniProt Q03014),-0.03,0.045,-0.009,-0.055,0.05,-0.081,0,0.026,-0.026,-0.003
HEXA (UniProt P06865),-0.046,0.022,-0.019,0.004,-0.035,-0.006,-0.023,-0.023,-0.018,-0.001
FBXO7 (UniProt Q9Y3I1),-0.048,-0.028,0.004,-0.014,0.047,0.017,-0.022,-0.026,0.03,0.02
HDAC6 (UniProt Q9UBN7),0.016,-0.041,0.022,-0.091,0.522 (active),0.004,-0.018,-0.015,1.03 (active),0
HP1BP3 (UniProt Q5SSJ5),0.03,-0.026,-0.025,0.017,0.108,-0.014,0.018,-0.001,0.031,-0.129
GAGE12F (UniProt P0CL80),-0.005,-0.035,0.006,0.061,0.036,0.019,-0.018,-0.031,-0.076,0.01
GSR (UniProt P00390),-0.011,0.022,0.016,0.007,-0.073,-0.027,0.02,-0.026,-0.253 (active),-0.03
